Measurements from the supplement of paper PMC3342239.
Structures can show the parent of a compound that is named as a salt.

Tested on: Saccharomyces cerevisiae
Assay: fraction of cells in G1 phase (DNA content, flow cytometry); higher = more cells with unreplicated DNA (G1 delay)
Settings: temperature: 30 C; YPD; JTY2953 pdr5 snq2 (sensitized); drug added to: cultures diluted from stationary phase; 6-7 h
Description: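 S. cerevisiae cultures in YPD at 30°C were treated with each drug of the Enzo FDA-approved library at 20 µg/ml (final µM given per drug). Cells were fixed after 6–7 h (S1) or 6 h (S2), or after 4.33 h for BY4741 (S3), then stained with SYTOX Green. %G1 is the Dean-Jett-Fox G1 peak area divided by the G1+G2/M peak areas, written as a fraction and averaged over at least two independent experiments. DMSO reference: mean ~0.49; >0.60 is called High G1 and <0.3876 Low G1. Scale: lower means mitotic delay.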

Compound	fraction of cells in G1 phase
CN(C)[C@@H]1C(=O)C(C(N)=O)=C(O)[C@@]2(O)C(=O)C3=C(O)c4c(O)cccc4[C@@](C)(O)[C@H]3C[C@@H]12 [Tetracycline] (44.9999 µM)	0.471
C#C[C@]1(O)CC[C@H]2[C@@H]3CCC4=CC(=O)CC[C@]4(C)[C@H]3CC[C@@]21C [Ethisterone] (64.009 µM)	0.462
CN1[C@@H]2C[C@@H](OC(=O)[C@H](CO)c3ccccc3)C[C@H]1[C@@H]1O[C@@H]12 [Scopolamine HBr] (65.928 µM)	0.464
C[C@@H]1CN([C@H]2CC[C@](C#N)(c3ccc(F)cc3)CC2)CC[C@]1(C(=O)O)c1ccccc1 [Levocabastine HCl] (47.5588 µM)	0.468
COc1ccc(C(=O)N2CCCC2=O)cc1 [Aniracetam] (91.2233 µM)	0.483
C=CCN1CC[C@]23c4c5ccc(O)c4O[C@H]2/C(=N/N=C2\CC[C@@]4(O)[C@H]6Cc7ccc(O)c8c7[C@@]4(CCN6CC=C)[C@H]2O8)CC[C@@]3(O)[C@H]1C5 [Naloxonazine 2HCl] (30.7323 µM)	0.456
